Assay results as given in the antibiotic and cytotoxicity screens of Wong et al. (2023).
Out of some 39,000 compounds screened, about 3,300 (8.5%) were called active. The list comes from a sample in which actives are over-represented; it also holds similar structures and randomly drawn compounds.

test system: HepG2; assay: cytotoxicity call (relative viability < 0.9); details: 10 µM

| Structure (SMILES) | cytotoxicity call |
| --- | --- |
| C[C@H](CO)N1C[C@H](C)[C@@H](CN(C)Cc2ccncc2)Oc2cc(C#CC(C)(C)O)ccc2S1(=O)=O | inactive |
| C[C@@H]1CN([C@H](C)CO)C(=O)c2cc(NC(=O)CCN3CCOCC3)ccc2O[C@@H]1CN(C)Cc1ccccc1 | inactive |
| COc1ccc(NC(=O)N(C)C[C@H]2OCCCC[C@@H](C)Oc3ccc(NC(=O)Cc4ccccc4)cc3C(=O)N([C@@H](C)CO)C[C@H]2C)cc1 | inactive |
| C[C@H]1CCCCO[C@H](CN(C)Cc2ccncc2)[C@@H](C)CN([C@@H](C)CO)C(=O)c2cc(NC(=O)NC3CCCCC3)ccc2O1 | inactive |
| Cc1ccc(S(=O)(=O)N(C)C[C@@H]2Oc3ncc(C#CCN(C)C)cc3C(=O)N([C@H](C)CO)C[C@@H]2C)cc1 | inactive |
| C[C@H]1CN([C@@H](C)CO)C(=O)Cc2cc(NC(=O)Nc3ccc(C(F)(F)F)cc3)ccc2O[C@@H]1CN(C)Cc1ccc(C(=O)Nc2ccccc2N)cc1 | inactive |
| O=C(/C=C/c1ccc(O)c(O)c1)O[C@@H]1[C@H](O)C[C@@](O)(C(=O)O)C[C@H]1OC(=O)/C=C/c1ccc(O)c(O)c1 | inactive |
| C[C@H](CO)N1C[C@H](C)[C@@H](CN(C)Cc2ccc(Oc3ccccc3)cc2)Oc2ccc(NC(=O)Nc3ccc(F)cc3)cc2CC1=O | active |
| C[C@H]1CCCCO[C@H](CN(C)Cc2ccc(C(F)(F)F)cc2)[C@@H](C)CN([C@@H](C)CO)C(=O)c2cc(NC(=O)CCC(F)(F)F)ccc2O1 | active |
| COC(=O)[C@H](Cc1ccccc1)N1CC(/C=C/C2CC2)=C[C@@H]1[C@@H](O)CCn1cc(-c2ccc(C(=O)NO)cc2)nn1 | inactive |
| COc1ccc(S(=O)(=O)Nc2ccc3c(c2)C(=O)N([C@@H](C)CO)C[C@H](C)[C@H](CN(C)C(=O)Nc2ccc(C(F)(F)F)cc2)OCCCC[C@H](C)O3)cc1 | inactive |
| C[C@@H]1CN([C@H](C)CO)S(=O)(=O)c2ccc(C#Cc3ccncc3)cc2O[C@H]1CN(C)C(=O)C1CCC1 | active |
| C[C@@H]1CN([C@H](C)CO)C(=O)c2cc(NC(=O)Nc3ccc(F)cc3)ccc2O[C@@H](C)CCCCO[C@H]1CN(C)Cc1ccc(C(F)(F)F)cc1 | active |
| Cc1ccc(S(=O)(=O)N[C@@H](Cc2ccccc2)C(=O)NCCn2cc(CCC(=O)NO)nn2)cc1 | active |
| C[C@@H]1CN([C@H](C)CO)C(=O)CCCn2nncc2CO[C@@H]1CN(C)S(=O)(=O)c1ccc(-c2ccccc2)cc1 | inactive |
| COC(=O)c1sccc1NC(=O)Cn1cnc2c1c(=O)n(C)c(=O)n2C | inactive |
| C[C@@H]1CCCCO[C@H](CN(C)Cc2ccc3c(c2)OCO3)[C@H](C)CN([C@@H](C)CO)C(=O)c2cc(NC(=O)Nc3ccccc3)ccc2O1 | inactive |
| O=C(CSc1nnc(-c2ccccc2)n1C1CCCCC1)Nc1ccc(S(=O)(=O)Nc2ccccn2)cc1 | inactive |

| Structure (SMILES) | cytotoxicity call |
| --- | --- |
| COc1ccc(NC(=O)Nc2ccc3c(c2)C(=O)N([C@@H](C)CO)C[C@H](C)[C@H](CN(C)CC2CCCCC2)OCCCC[C@H](C)O3)cc1 | active |
| CC(=O)OC1CC(OC(C)=O)C2(C)C(CC(=O)C3(C)C2CCC2(C)C(c4ccoc4)OC(=O)C4OC423)C1(C)C (stereo not drawn) | inactive |
| C[C@@H]1CCCCO[C@H](CN(C)C(=O)C2CCCCC2)[C@H](C)CN([C@H](C)CO)C(=O)c2cc(NS(=O)(=O)c3ccccc3)ccc2O1 | inactive |
| C[C@H]1CN([C@@H](C)CO)C(=O)Cc2cc(NC(=O)Nc3ccccc3)ccc2O[C@@H]1CN(C)Cc1ccc(C(F)(F)F)cc1 | active |
| COc1cccc(S(=O)(=O)N[C@H]2CC[C@@H](CC(=O)NC3CCC3)O[C@@H]2CO)c1 | inactive |
| C[C@H]1CN([C@@H](C)CO)C(=O)c2cccc(NC(=O)CCCCCC(=O)Nc3ccccc3N)c2O[C@H]1CN(C)C(=O)Nc1ccccc1 | inactive |
| COc1ccc(NC(=O)Nc2cccc3c2O[C@H](CN(C)Cc2ccc(C(=O)Nc4ccccc4N)cc2)[C@H](C)CN([C@@H](C)CO)C3=O)cc1 | inactive |
| C[C@@H]1CCCCO[C@H](CN(C)S(=O)(=O)c2ccccc2)[C@@H](C)CN([C@@H](C)CO)C(=O)c2cc(NC(=O)Nc3ccc(F)cc3)ccc2O1 | inactive |
| C[C@H](CO)N1C[C@H](C)[C@H](CN(C)Cc2cccc3c2OCCCO3)OCc2cn(nn2)CCCC1=O | inactive |
| C[C@@H]1CN([C@H](C)CO)C(=O)c2cccc(NC(=O)CCCCCC(=O)Nc3ccccc3N)c2O[C@H]1CN(C)CC1CCCCC1 | active |
| C[C@@H]1CN([C@@H](C)CO)C(=O)c2cc(NC(=O)Nc3ccc4c(c3)OCO4)ccc2O[C@@H](C)CCCCO[C@H]1CN(C)C(=O)Nc1ccc(C(F)(F)F)cc1 | inactive |
| Cc1ccc(S(=O)(=O)N(C)C[C@@H]2OCCCC[C@H](C)Oc3ccc(NC(=O)Nc4ccc(F)cc4)cc3C(=O)N([C@@H](C)CO)C[C@H]2C)cc1 | inactive |
| C[C@@H]1CN([C@H](C)CO)C(=O)c2cccc(NC(=O)Nc3ccc(C(F)(F)F)cc3)c2O[C@H]1CN(C)Cc1ccc(C(=O)Nc2ccccc2N)cc1 | inactive |
| C[C@H]1CCCCO[C@@H](CN(C)S(=O)(=O)c2ccc(F)cc2)[C@@H](C)CN([C@@H](C)CO)C(=O)c2cc(NC(=O)NC3CCCCC3)ccc2O1 | inactive |
| O=C1c2ccccc2C(=O)c2c(NCCNCCO)ccc(NCCNCCO)c21 | active |
| CC(C)(C)[S@](=O)N1Cc2cc(C(=O)N3CCc4ccccc4C3)nc(-c3cccc(-c4cccnc4)c3)c2[C@@H]1CCO | inactive |
| C[C@@H]1CN([C@H](C)CO)C(=O)c2cc(NC(=O)CCCN(C)C)ccc2O[C@@H]1CN(C)C(=O)Nc1ccc2c(c1)OCO2 | inactive |
| Cc1ccc(S(=O)(=O)N(C)C[C@@H]2OCCCC[C@H](C)Oc3ccc(NS(=O)(=O)c4ccc(Cl)cc4)cc3C(=O)N([C@H](C)CO)C[C@H]2C)cc1 | active |
